{"source": "the supplement of paper PMC11555231", "binders": {"B1": {"name": "PADI4_3_H5N H5N (peptide)", "chain": "YRDHNYRHPKYCG"}, "B2": {"name": "PADI4_3_Y6N Y6N (peptide)", "chain": "YRDHHNRHPKYCG"}, "B3": {"name": "PADI4_3_R2N R2N (peptide)", "chain": "YNDHHYRHPKYCG"}, "B4": {"name": "PADI4_3_R7N R7N (peptide)", "chain": "YRDHHYNHPKYCG"}, "B5": {"name": "PADI4_3_H8N H8N (peptide)", "chain": "YRDHHYRNPKYCG"}, "B6": {"name": "PADI4_3_P9N P9N (peptide)", "chain": "YRDHHYRHNKYCG"}, "B7": {"name": "PADI4_3_K10N K10N (peptide)", "chain": "YRDHHYRHPNYCG"}, "B8": {"name": "PADI4_3_Y11N Y11N (peptide)", "chain": "YRDHHYRHPKNCG"}, "B9": {"name": "PADI4_3_D3N D3N (peptide)", "chain": "YRNHHYRHPKYCG"}, "B10": {"name": "PADI4_3_H4N H4N (peptide)", "chain": "YRDNHYRHPKYCG"}, "B11": {"name": "PADI4_3_H5Q H5Q (peptide)", "chain": "YRDHQYRHPKYCG"}, "B12": {"name": "PADI4_3_Y6Q Y6Q (peptide)", "chain": "YRDHHQRHPKYCG"}, "B13": {"name": "PADI4_3_R2Q R2Q (peptide)", "chain": "YQDHHYRHPKYCG"}, "B14": {"name": "PADI4_3_R7Q R7Q (peptide)", "chain": "YRDHHYQHPKYCG"}, "B15": {"name": "PADI4_3_H8Q H8Q (peptide)", "chain": "YRDHHYRQPKYCG"}, "B16": {"name": "PADI4_3_P9Q P9Q (peptide)", "chain": "YRDHHYRHQKYCG"}, "B17": {"name": "PADI4_3_K10Q K10Q (peptide)", "chain": "YRDHHYRHPQYCG"}, "B18": {"name": "PADI4_3_Y11Q Y11Q (peptide)", "chain": "YRDHHYRHPKQCG"}, "B19": {"name": "PADI4_3_D3Q D3Q (peptide)", "chain": "YRQHHYRHPKYCG"}, "B20": {"name": "PADI4_3_H4Q H4Q (peptide)", "chain": "YRDQHYRHPKYCG"}, "B21": {"name": "PADI4_3_H5G H5G (peptide)", "chain": "YRDHGYRHPKYCG"}, "B22": {"name": "PADI4_3_Y6G Y6G (peptide)", "chain": "YRDHHGRHPKYCG"}, "B23": {"name": "PADI4_3_R2G R2G (peptide)", "chain": "YGDHHYRHPKYCG"}, "B24": {"name": "PADI4_3_R7G R7G (peptide)", "chain": "YRDHHYGHPKYCG"}, "B25": {"name": "PADI4_3_H8G H8G (peptide)", "chain": "YRDHHYRGPKYCG"}, "B26": {"name": "PADI4_3_P9G P9G (peptide)", "chain": "YRDHHYRHGKYCG"}, "B27": {"name": "PADI4_3_K10G K10G (peptide)", "chain": "YRDHHYRHPGYCG"}, "B28": {"name": "PADI4_3_Y11G Y11G (peptide)", "chain": "YRDHHYRHPKGCG"}, "B29": {"name": "PADI4_3_D3G D3G (peptide)", "chain": "YRGHHYRHPKYCG"}, "B30": {"name": "PADI4_3_H4G H4G (peptide)", "chain": "YRDGHYRHPKYCG"}, "B31": {"name": "PADI4_3_H5A H5A (peptide)", "chain": "YRDHAYRHPKYCG"}, "B32": {"name": "PADI4_3_Y6A Y6A (peptide)", "chain": "YRDHHARHPKYCG"}, "B33": {"name": "PADI4_3_R2A R2A (peptide)", "chain": "YADHHYRHPKYCG"}, "B34": {"name": "PADI4_3_R7A R7A (peptide)", "chain": "YRDHHYAHPKYCG"}, "B35": {"name": "PADI4_3_H8A H8A (peptide)", "chain": "YRDHHYRAPKYCG"}, "B36": {"name": "PADI4_3_P9A P9A (peptide)", "chain": "YRDHHYRHAKYCG"}, "B37": {"name": "PADI4_3_K10A K10A (peptide)", "chain": "YRDHHYRHPAYCG"}, "B38": {"name": "PADI4_3_Y11A Y11A (peptide)", "chain": "YRDHHYRHPKACG"}, "B39": {"name": "PADI4_3_D3A D3A (peptide)", "chain": "YRAHHYRHPKYCG"}, "B40": {"name": "PADI4_3_H4A H4A (peptide)", "chain": "YRDAHYRHPKYCG"}, "B41": {"name": "PADI4_3_H5I H5I (peptide)", "chain": "YRDHIYRHPKYCG"}, "B42": {"name": "PADI4_3_Y6I Y6I (peptide)", "chain": "YRDHHIRHPKYCG"}, "B43": {"name": "PADI4_3_R2I R2I (peptide)", "chain": "YIDHHYRHPKYCG"}, "B44": {"name": "PADI4_3_R7I R7I (peptide)", "chain": "YRDHHYIHPKYCG"}, "B45": {"name": "PADI4_3_H8I H8I (peptide)", "chain": "YRDHHYRIPKYCG"}, "B46": {"name": "PADI4_3_P9I P9I (peptide)", "chain": "YRDHHYRHIKYCG"}, "B47": {"name": "PADI4_3_K10I K10I (peptide)", "chain": "YRDHHYRHPIYCG"}, "B48": {"name": "PADI4_3_Y11I Y11I (peptide)", "chain": "YRDHHYRHPKICG"}, "B49": {"name": "PADI4_3_D3I D3I (peptide)", "chain": "YRIHHYRHPKYCG"}, "B50": {"name": "PADI4_3_H4I H4I (peptide)", "chain": "YRDIHYRHPKYCG"}, "B51": {"name": "PADI4_3_H5L H5L (peptide)", "chain": "YRDHLYRHPKYCG"}, "B52": {"name": "PADI4_3_Y6L Y6L (peptide)", "chain": "YRDHHLRHPKYCG"}, "B53": {"name": "PADI4_3_R2L R2L (peptide)", "chain": "YLDHHYRHPKYCG"}, "B54": {"name": "PADI4_3_R7L R7L (peptide)", "chain": "YRDHHYLHPKYCG"}, "B55": {"name": "PADI4_3_H8L H8L (peptide)", "chain": "YRDHHYRLPKYCG"}, "B56": {"name": "PADI4_3_P9L P9L (peptide)", "chain": "YRDHHYRHLKYCG"}, "B57": {"name": "PADI4_3_K10L K10L (peptide)", "chain": "YRDHHYRHPLYCG"}, "B58": {"name": "PADI4_3_Y11L Y11L (peptide)", "chain": "YRDHHYRHPKLCG"}, "B59": {"name": "PADI4_3_D3L D3L (peptide)", "chain": "YRLHHYRHPKYCG"}}}
{"biological_target": "PADI4, Q9UM07", "sequence (Q9UM07 whole entry)": "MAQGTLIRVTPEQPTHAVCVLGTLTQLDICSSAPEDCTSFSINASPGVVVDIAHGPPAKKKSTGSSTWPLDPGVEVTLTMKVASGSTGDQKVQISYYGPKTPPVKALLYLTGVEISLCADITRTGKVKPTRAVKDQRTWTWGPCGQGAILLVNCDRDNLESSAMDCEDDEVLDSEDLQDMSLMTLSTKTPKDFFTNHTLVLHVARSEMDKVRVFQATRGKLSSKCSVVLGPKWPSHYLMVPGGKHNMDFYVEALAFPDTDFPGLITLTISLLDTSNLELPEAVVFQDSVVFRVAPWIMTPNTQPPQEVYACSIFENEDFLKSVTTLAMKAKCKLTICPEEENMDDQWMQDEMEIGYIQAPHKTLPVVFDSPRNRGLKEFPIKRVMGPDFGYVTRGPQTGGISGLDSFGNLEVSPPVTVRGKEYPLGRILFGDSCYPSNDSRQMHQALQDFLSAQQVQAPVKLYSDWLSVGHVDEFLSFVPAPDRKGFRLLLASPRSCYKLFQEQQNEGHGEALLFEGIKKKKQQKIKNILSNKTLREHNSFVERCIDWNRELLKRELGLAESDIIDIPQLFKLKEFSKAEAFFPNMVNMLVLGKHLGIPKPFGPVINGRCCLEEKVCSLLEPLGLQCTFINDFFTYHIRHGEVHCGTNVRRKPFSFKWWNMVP", "test": "log2 enrichment score relative to parent PADI4_3 peptide (binding to PADI4); higher = tighter binding than parent", "conditions": "CaCl2: 10 mM", "method": "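Deep mutational scan of the cyclic peptide PADI4_3 (ClAc-D-Tyr1 initiator, thioether-cyclised to Cys12, C-terminal Gly plus HA tag, mRNA-displayed). Positions 2-11 were each randomised by NNK codons; Met was reprogrammed as N-methyl-alanine (MeA). One round of equilibrium panning against bead-immobilised human PADI4 (100 nM, 10 mM CaCl2, RT). Log2 enrichment (bound/input frequency) relative to the parent sequence (0 = parent), mean of three independent selections.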"}
{"binder": "B1", "log2 enrichment score": -3.38}
{"binder": "B2", "log2 enrichment score": -2.28}
{"binder": "B3", "log2 enrichment score": -2.77}
{"binder": "B4", "log2 enrichment score": 1.37}
{"binder": "B5", "log2 enrichment score": -2.87}
{"binder": "B6", "log2 enrichment score": -2.01}
{"binder": "B7", "log2 enrichment score": -1.77}
{"binder": "B8", "log2 enrichment score": -3.81}
{"binder": "B9", "log2 enrichment score": -2.8}
{"binder": "B10", "log2 enrichment score": -2.71}
{"binder": "B11", "log2 enrichment score": -3.72}
{"binder": "B12", "log2 enrichment score": -1.94}
{"binder": "B13", "log2 enrichment score": -1.6}
{"binder": "B14", "log2 enrichment score": -0.31}
{"binder": "B15", "log2 enrichment score": -3.37}
{"binder": "B16", "log2 enrichment score": -1.71}
{"binder": "B17", "log2 enrichment score": -1.09}
{"binder": "B18", "log2 enrichment score": -4.43}
{"binder": "B19", "log2 enrichment score": -3.32}
{"binder": "B20", "log2 enrichment score": -0.57}
{"binder": "B21", "log2 enrichment score": -3.73}
{"binder": "B22", "log2 enrichment score": -1.54}
{"binder": "B23", "log2 enrichment score": -3.89}
{"binder": "B24", "log2 enrichment score": -2.58}
{"binder": "B25", "log2 enrichment score": -3.99}
{"binder": "B26", "log2 enrichment score": -2.45}
{"binder": "B27", "log2 enrichment score": -2.43}
{"binder": "B28", "log2 enrichment score": -4.17}
{"binder": "B29", "log2 enrichment score": -3.8}
{"binder": "B30", "log2 enrichment score": -3.75}
{"binder": "B31", "log2 enrichment score": -2.12}
{"binder": "B32", "log2 enrichment score": -1.95}
{"binder": "B33", "log2 enrichment score": -2.77}
{"binder": "B34", "log2 enrichment score": 0.206}
{"binder": "B35", "log2 enrichment score": -3.62}
{"binder": "B36", "log2 enrichment score": -1.66}
{"binder": "B37", "log2 enrichment score": -1.7}
{"binder": "B38", "log2 enrichment score": -4.24}
{"binder": "B39", "log2 enrichment score": -2.97}
{"binder": "B40", "log2 enrichment score": -1.88}
{"binder": "B41", "log2 enrichment score": -3.45}
{"binder": "B42", "log2 enrichment score": -2.71}
{"binder": "B43", "log2 enrichment score": -1.38}
{"binder": "B44", "log2 enrichment score": -1.67}
{"binder": "B45", "log2 enrichment score": -3.37}
{"binder": "B46", "log2 enrichment score": -1.78}
{"binder": "B47", "log2 enrichment score": 2.81}
{"binder": "B48", "log2 enrichment score": -3.77}
{"binder": "B49", "log2 enrichment score": -4.17}
{"binder": "B50", "log2 enrichment score": -2.05}
{"binder": "B51", "log2 enrichment score": -3.61}
{"binder": "B52", "log2 enrichment score": -1.7}
{"binder": "B53", "log2 enrichment score": -0.745}
{"binder": "B54", "log2 enrichment score": -2.09}
{"binder": "B55", "log2 enrichment score": -3.01}
{"binder": "B56", "log2 enrichment score": -2.12}
{"binder": "B57", "log2 enrichment score": 0.693}
{"binder": "B58", "log2 enrichment score": -3.94}
{"binder": "B59", "log2 enrichment score": -2.88}
